In all, about 69,000 compounds went through this assay and about 8,600 (12%) showed an effect of 50% or more. The sample holds strong results, similar compounds and a random draw of the others, so the mix is not that of the screen.

The subject of this assay is Plasmodium berghei. As to the kind of experiment: Screen against P. berghei liver stage (PbLuc), transformed with Luciferase, at 10uM. In kind it is functional, HepG2. Conditions: tested at 10 uM.
Regarding `Cc1ccc(C2CN(c3nnc(C(F)F)s3)CCO2)c(C)c1` (stereo not drawn), the INHIBITION turned out to be 57.4%.

Turning to `COc1ccc2nnc(CCCC(=O)NCCc3ccccn3)n2n1`, the INHIBITION is recorded as 51.9%.

Turning to `O=S(=O)(C1CC1)N1CCC2(COCc3cnc(-c4cccnc4)nc32)C1` (stereo not drawn), the INHIBITION is 32.1%.

Turning to `Cn1ccnc1-c1nccn1-c1cccc(CN2CCCC2)c1`, the INHIBITION was 39.9%.

On to `Cc1noc(C)c1CN1CCC2(CC1)C(c1cnn(C)c1)CC(=O)N2C` (stereo not drawn), for which the INHIBITION came out at 41.2%.

Take `O=C1NCCc2c1sc1ccc(C(=O)N3CC[C@H](CO)[C@H](O)C3)cc21`: the INHIBITION is listed as 12.1%.

`CN(c1ccncn1)C1CC2(CCN(C(=O)c3cccs3)C2)C1` (stereo not drawn): the INHIBITION is listed as 42.1%.

Consider `c1cc(CNCc2ccnc(N3CCOCC3)c2)c2c(c1)OCCCO2`, for which the INHIBITION was found to be 26.4%.

`CCOCC(=O)N1C[C@H]2CCC[C@@]2(COC)C1`: the INHIBITION was -0.284%.

Take `CCOc1c(Cl)cc(/C=C/c2ncc(C(=O)O)s2)cc1OC`: the INHIBITION is 7.27%.

Consider `CN1CCN(Cc2nnc(C3CCN(C4CCCCC4)CC3)n2C)CC1`, for which the INHIBITION turned out to be -10.9%.

Consider `CNC(=O)CCc1cc(C)nc(C2CCN(C(=O)CN(C)C)CC2)c1`, for which the INHIBITION came out at 4.9%.

On to `N#Cc1ccsc1NC(=O)CN1CCn2c(nnc2C2CC2)C1`, for which the INHIBITION is given as 23.4%.

Regarding `O=C(CCc1nc2cccnc2[nH]1)Nc1ccc2c(c1)OCC(=O)N2`, the INHIBITION turned out to be 17.1%.

As for `CNC(=O)c1ccc(-c2ccc(CNS(=O)(=O)N(C)C)cc2)nc1C`, the INHIBITION is listed as 8.12%.

Take `Cc1ccccc1OCCN1CCCC(c2cc(C(N)=O)[nH]n2)C1` (stereo not drawn): the INHIBITION came to 23.5%.

In the case of `COc1ccc2nnc(CCCC(=O)NCCc3ccncc3)n2n1`, the INHIBITION worked out at 32.2%.

`Cc1cncc(C(=O)N2CCO[C@H]3[C@H](OCCN(C)C)CC[C@@H]32)c1`: the INHIBITION amounted to 14.5%.

Regarding `O=C(C1CCOCC1)N1CC[C@H](O)[C@@H]1Cc1cccnc1`, the INHIBITION was 37.6%.

With `COCCNc1ncnc2c1CCN(C(=O)CC1CCC(=O)N1)CC2` (stereo not drawn), the INHIBITION was 73.2%.

Consider `CN(C)C(=O)CO[C@H]1CN(Cc2cccc(C#N)c2)[C@@H]2COC[C@H]12`, for which the INHIBITION was 7.31%.

For the molecule `CC(C)N(C(=O)c1ccccc1-c1nc2c([nH]1)CCNC2)C(C)C`, the INHIBITION was 54.5%.

`CCN(CC)C(=O)C1CCCN(c2ncnc3oc(C)nc23)C1` (stereo not drawn): the INHIBITION is on record as 3.46%.

Regarding `CCOCC1CN(C2CCCC2)Cc2cnn(CC3CCOCC3)c21` (stereo not drawn), the INHIBITION came out at 58.8%.

On to `CCN(C)C[C@@H]1CN(S(=O)(=O)c2ccc(C#N)cc2)C[C@@H]1CO`, for which the INHIBITION is reported as 58.6%.

Take `CN1CCc2[nH]cnc2C12CCN(Cc1ccc3nsnc3c1)CC2`: the INHIBITION is 33.4%.

With `CC(C)(CCS(C)(=O)=O)CNC(=O)NC1CCCC1(C)C` (stereo not drawn), the INHIBITION was -21.9%.

Regarding `CC(C)Cc1nc(CSC2CCCN(c3cnn(C)c3)C2=O)no1` (stereo not drawn), the INHIBITION came out at 20.1%.

For `CN1Cc2c(C(=O)NC3CCCCC3)ncn2-c2ccccc2S1(=O)=O`, the INHIBITION is on record as 43.4%.

Turning to `COCCN(Cc1ccccc1Cl)c1nc(CCN)nc2ccccc12`, the INHIBITION worked out at 47.3%.

Consider `Cc1cc2nc(C(C)C)cc(N(C)CC3CCCN3C)n2n1` (stereo not drawn), for which the INHIBITION was 33%.

In the case of `Cc1cccnc1NC(=O)c1ccc(F)c(S(=O)(=O)N2CCC2)c1`, the INHIBITION is 13.3%.

On to `c1cc(CN2CCOC(Cn3cccn3)C2)c2c(c1)OCCO2` (stereo not drawn), for which the INHIBITION is recorded as 25.1%.

For `Cn1cc(CN2CCC3(CC2)CCN(Cc2ccccn2)CC3)cn1`, the INHIBITION was determined as 41.2%.

As for `Cc1ccc(CN2CCN(Cc3ccncc3)CC2=O)cc1`, the INHIBITION stood at 50.3%.

Consider `CC(=O)NCCNC(=O)Nc1cc(C(C)(C)C)sc1C#N`, for which the INHIBITION is recorded as 42.7%.

As for `Cc1cnc2n(c1=O)CC(C(=O)NC1CC1)CS2` (stereo not drawn), the INHIBITION is recorded as -14.6%.

Consider `O=S1(=O)NCC2(CCN(Cc3ccc(Cl)s3)C2)Oc2ncccc21` (stereo not drawn), for which the INHIBITION was 30%.

Turning to `COCCO[C@H]1CCN(c2ccc(C)nn2)[C@H]1Cc1cnn(C)c1`, the INHIBITION is 13.7%.

`CN(C)c1ncc(I)c(C2CCCN2S(C)(=O)=O)n1` (stereo not drawn): the INHIBITION was 7.19%.

As for `CCc1ncc(CN2CCC3(CCCN(CC4CCC4)C3)C2)cn1` (stereo not drawn), the INHIBITION was 57.5%.

With `CCOC(=O)Cn1nnnc1-c1ccccc1`, the INHIBITION amounted to 64%.

On to `O=C(Nc1ccccc1C(=O)NCCCN1CCOCC1)c1ccco1`, for which the INHIBITION was determined as 51%.

Consider `OCC1CCCN1c1cc(NCc2ccsc2)ncn1` (stereo not drawn), for which the INHIBITION is reported as 43.2%.

On to `Cc1noc(C)c1CCc1nc(C2CCOC2)no1` (stereo not drawn), for which the INHIBITION came out at -94.3%.

On to `Cc1ncc(-c2ccnc(N3CCCCC3)n2)c(=O)[nH]1`, for which the INHIBITION worked out at 28.6%.

Consider `O=C(c1ccco1)N1CCC2(CCCN(c3ncccn3)C2)C1` (stereo not drawn), for which the INHIBITION was found to be 77.4%.

Turning to `Cc1cccc(CN2C(=O)CCC23CCN(C(=O)NC(C)C)CC3)n1`, the INHIBITION is reported as -40.5%.

Turning to `CCN1C(=O)CC(c2ccccc2)C12CCN(CC1CCOCC1)CC2` (stereo not drawn), the INHIBITION is reported as 43.2%.

Turning to `CCc1ncc(C(=O)NC(C)(C)C(=O)OC)s1`, the INHIBITION is recorded as 40.6%.

With `Cc1ccc(-c2cc(C(=O)NC(C)C(=O)N3CCCCC3)on2)cc1` (stereo not drawn), the INHIBITION was -40.3%.

Turning to `FC(F)(F)c1cccc(CNc2nccc(C(F)(F)F)n2)c1`, the INHIBITION worked out at -24.2%.

As to `O=C(c1cccnc1)N1CCC[C@]2(C[C@H](Oc3ncccc3F)CO2)C1`, the INHIBITION worked out at -7.59%.
